From PubChem BioAssay
Activity calls are given as the source filed them. Unless noted, the rule behind the calls is not given here.

Legend:
[1] = compounds binding Alexa647 anti-His antibody – biochemical, small-molecule microarray, 635 nm fluorescence, artefact control for SMM control protein annotation, primary screen (AID 1128); details: higher = more signal;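 note: score merges feature fluorescence with signal-to-noise for each printed compound spot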
[2] = tested on: Human papillomavirus type 1a E7 protein (residues 1-88); test: HPV1a E7 small-molecule binders, primary screen, biochemical, small-molecule microarray, residues 1-88, 635 nm (AID 1129); details: small-molecule microarray binding, fluorescence 635 nm; higher = more signal
[3] = molecular target: Focal adhesion kinase 1 (Homo sapiens) (UniProt Q05397); test: PTK2 protein binding on printed compound slides – biochemical, small-molecule microarray, 635/667 nm fluorescence, BSA, DTT, primary screen (AID 1130); details: 635 nm fluorescence, higher = more signal;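 note: composite of spot emission at 667 nm and signal to noise over triplicate slides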
[4] = tested on: Fibrinogen (Alexa647-labelled); test: Alexa647-fibrinogen binding to printed small molecules – biochemical, small-molecule microarray, 635/667 nm fluorescence, artefact control for SMM control-protein annotation, profiling panel (AID 1131); details: fibrinogen-A647 binding fluorescence, higher = more signal;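 note: z-score merges 667 nm fluorescence with per-spot signal-to-noise over triplicate slides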
[5] = molecular target: Follistatin (Homo sapiens) (UniProt P19883); test: FST protein binding to printed compounds – biochemical, small-molecule microarray, 635/667 nm fluorescence, primary screen (AID 1132); details: 635 nm fluorescence, higher = more signal
[6] = molecular target: Fibroblast growth factor 2 (Homo sapiens) (UniProt P09038); test: basic fibroblast growth factor binding to printed compounds – biochemical, small-molecule microarray, 635/667 nm fluorescence, primary screen (AID 1133); details: FGF2, fluorescence 635/667, higher = more signal
[7] = JC-1 mitochondrial potential readout, lung cancer cells – cell-based, A549, JC-1 fluorescence, basal, 24 h, 100 nL, profiling panel (AID 1138); details: higher = more signal;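 note: A549 lung adenocarcinoma cells under basal conditions with no added stimulus; test concentration not given here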
Lefty1 = Lefty1 protein binding to printed compounds – biochemical, small-molecule microarray, 635/667 nm fluorescence, primary screen (AID 1139); details: fluorescence 635/667, higher = more signal
[8] = tested on: wheat germ agglutinin (Triticum aestivum), Alexa647-labelled; test: Alexa647-WGA lectin binding to printed small molecules – biochemical, small-molecule microarray, 635/667 nm fluorescence, artefact control for SMM control-protein annotation, profiling panel (AID 1140); details: WGA-A647 binding, 635 nm fluorescence, higher = more signal;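 note: score merges 667 nm feature emission with signal to noise over triplicate slides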
[9] = molecular target: Luciferin 4-monooxygenase (Photinus pyralis) (UniProt P08659); test: inhibition of purified Photinus pyralis luciferase – biochemical, luminescence, purified enzyme, 2006 set, primary screen (AID 1141); details: purified firefly luciferase, SteadyGlo luminescence, 30 min; higher = more signal, called active from +8 up or from −8 down;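 note: cell-free assay with purified firefly luciferase at 100 ng per well in PBS; test concentration not given here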
[10] = tested on: Wnt5a (protein binding on small-molecule microarray); test: small molecules binding Wnt5a protein – biophysical, small-molecule microarray, 635/667 nm fluorescence, primary screen (AID 1142); details: 635 nm fluorescence, higher = more signal;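 note: fluorescence read at 667 nm with signal to noise per printed feature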
[11] = ATP-based viability of Huh7 replicon cells – cell-based, CellTiter-Glo luminescence, basal, 48 h, cytotoxicity control for HCV replication inhibitor project, primary screen (AID 1143); details: higher = more signal, called active from +8 up or from −8 down;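 note: Huh7 hepatoma cells carrying a hepatitis C replication reporter with no stimulus; test concentration not given here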
[12] = Pseudomonas biofilm growth suppression – PAO1 strain, BacTiter-Glo luminescence, LB-PBS, primary screen (AID 1144); details: P. aeruginosa PAO1 biofilm, 12 h, higher = more signal
[13] = basal CRE-LacZ reporter activity in PC12 – cell-based, unstimulated, primary screen (AID 1145); details: no forskolin, luminescence, 4.5 h, higher = more signal, called active from +8 up or from −8 down
[14] = forskolin-driven CRE-LacZ activity in PC12 – cell-based, CRE-LacZ reporter, forskolin-stimulated, primary screen (AID 1146); details: luminescence, 4.5 h, higher = more signal, called active from +8 up or from −8 down;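 note: PC12 cells with 6xCRE LacZ reporter stimulated by forskolin 10 µM; beta-galactosidase reporter signal reflecting CREB driven transcription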
[15] = molecular target: Streptavidin (Streptomyces avidinii) (UniProt P22629); test: compounds binding control protein streptavidin – biophysical, small-molecule microarray, 635/667 nm fluorescence, artefact control for SMM compound annotation, primary screen (AID 1147); details: higher = more signal;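 note: signal reflects streptavidin binding to arrayed compounds as a control protein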
[16] = probe aInhba binding on compound microarray – biochemical, small-molecule microarray, 635/667 nm fluorescence, primary screen (AID 1148); details: higher = more signal;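 note: score merges 667nm spot fluorescence with signal-to-noise for antibody binding to printed compounds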
Torsin-1A (Homo sapiens) [17] = molecular target: Torsin-1A (Homo sapiens) (UniProt O14656); test: TOR1A wild-type binding on microarray – cell lysate, small-molecule microarray, lysate, 635/667 nm, primary screen (AID 1149); details: COS7 hTOR1A-WT lysate, 635 nm fluorescence, higher = more signal
Torsin-1A (Homo sapiens) [18] = molecular target: Torsin-1A (Homo sapiens) (UniProt O14656); test: torsin A mutant lysate binding on microarrays – cell lysate, small-molecule microarray, COS7 lysate, 635/667 nm fluorescence, primary screen (AID 1150); details: COS7 hTOR1A mutant lysate, 635 nm fluorescence, higher = more signal;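 note: score pools 667 nm emission and signal to noise measuring lysate protein binding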
[19] = tested on: Sonic hedgehog protein (Shh); test: Sonic hedgehog microarray binding compounds – biochemical, small-molecule microarray, 635/667 nm fluorescence, primary screen (AID 1151); details: 635 nm fluorescence, higher = more signal;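 note: Shh protein binding to compounds spotted on small-molecule microarray slides; score combines spot fluorescence intensity with signal-to-noise across triplicate slides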

Sequence of Follistatin (Homo sapiens) (P19883 whole entry, looked up): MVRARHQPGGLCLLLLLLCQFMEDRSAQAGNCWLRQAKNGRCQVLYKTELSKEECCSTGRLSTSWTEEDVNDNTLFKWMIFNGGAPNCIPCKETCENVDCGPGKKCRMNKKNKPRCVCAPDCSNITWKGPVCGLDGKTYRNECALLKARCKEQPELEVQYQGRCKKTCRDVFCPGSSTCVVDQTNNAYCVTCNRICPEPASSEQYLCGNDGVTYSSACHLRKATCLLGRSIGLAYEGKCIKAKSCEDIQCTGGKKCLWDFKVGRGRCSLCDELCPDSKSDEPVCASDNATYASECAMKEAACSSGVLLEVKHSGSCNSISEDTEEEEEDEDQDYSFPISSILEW
Sequence of Torsin-1A (Homo sapiens) (O14656 whole entry, looked up): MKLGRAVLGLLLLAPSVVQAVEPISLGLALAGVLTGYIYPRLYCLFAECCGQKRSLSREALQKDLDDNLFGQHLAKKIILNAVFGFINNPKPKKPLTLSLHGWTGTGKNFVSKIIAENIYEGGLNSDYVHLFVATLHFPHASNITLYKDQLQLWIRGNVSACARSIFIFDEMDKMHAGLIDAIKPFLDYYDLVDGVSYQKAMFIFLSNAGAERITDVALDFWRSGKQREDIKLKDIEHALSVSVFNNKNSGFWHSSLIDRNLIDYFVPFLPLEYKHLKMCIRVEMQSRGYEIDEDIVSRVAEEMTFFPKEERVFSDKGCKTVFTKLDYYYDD
Sequence of Focal adhesion kinase 1 (Homo sapiens) (Q05397 whole entry, looked up): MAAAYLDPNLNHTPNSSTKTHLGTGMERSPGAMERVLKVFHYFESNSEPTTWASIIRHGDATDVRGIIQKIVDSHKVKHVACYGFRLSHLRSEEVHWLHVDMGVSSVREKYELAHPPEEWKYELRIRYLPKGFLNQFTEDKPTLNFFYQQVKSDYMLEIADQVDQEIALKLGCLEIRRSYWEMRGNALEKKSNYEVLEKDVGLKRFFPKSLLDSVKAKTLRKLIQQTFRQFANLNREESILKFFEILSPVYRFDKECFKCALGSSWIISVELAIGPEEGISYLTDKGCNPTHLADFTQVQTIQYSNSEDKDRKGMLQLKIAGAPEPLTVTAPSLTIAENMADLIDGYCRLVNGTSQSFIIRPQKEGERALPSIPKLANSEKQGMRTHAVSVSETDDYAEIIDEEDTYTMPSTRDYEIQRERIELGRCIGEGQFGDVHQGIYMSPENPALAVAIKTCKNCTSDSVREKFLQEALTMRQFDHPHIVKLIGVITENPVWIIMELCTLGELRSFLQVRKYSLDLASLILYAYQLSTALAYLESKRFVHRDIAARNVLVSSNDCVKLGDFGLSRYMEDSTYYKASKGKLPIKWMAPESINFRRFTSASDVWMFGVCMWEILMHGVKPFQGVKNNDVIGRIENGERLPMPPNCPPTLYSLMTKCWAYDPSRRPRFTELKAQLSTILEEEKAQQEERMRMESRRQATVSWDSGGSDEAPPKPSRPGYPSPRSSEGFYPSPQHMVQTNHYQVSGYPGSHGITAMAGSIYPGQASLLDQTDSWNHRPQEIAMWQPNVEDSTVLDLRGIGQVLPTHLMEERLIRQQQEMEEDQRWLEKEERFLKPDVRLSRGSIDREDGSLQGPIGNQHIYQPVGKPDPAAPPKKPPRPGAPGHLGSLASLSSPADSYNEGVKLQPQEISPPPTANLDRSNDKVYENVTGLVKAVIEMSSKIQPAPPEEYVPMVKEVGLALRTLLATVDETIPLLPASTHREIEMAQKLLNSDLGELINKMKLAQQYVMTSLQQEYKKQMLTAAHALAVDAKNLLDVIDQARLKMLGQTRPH
Sequence of Fibroblast growth factor 2 (Homo sapiens) (P09038 whole entry, looked up): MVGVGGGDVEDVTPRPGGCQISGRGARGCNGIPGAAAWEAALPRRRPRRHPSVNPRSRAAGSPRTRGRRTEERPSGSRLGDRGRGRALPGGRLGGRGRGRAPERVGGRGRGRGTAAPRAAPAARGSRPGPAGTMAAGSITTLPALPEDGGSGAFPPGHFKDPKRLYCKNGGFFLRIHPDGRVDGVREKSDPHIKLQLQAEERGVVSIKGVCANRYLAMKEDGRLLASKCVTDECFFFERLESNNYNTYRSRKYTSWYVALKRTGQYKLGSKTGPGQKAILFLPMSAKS
Sequence of Luciferin 4-monooxygenase (Photinus pyralis) (P08659 whole entry, looked up): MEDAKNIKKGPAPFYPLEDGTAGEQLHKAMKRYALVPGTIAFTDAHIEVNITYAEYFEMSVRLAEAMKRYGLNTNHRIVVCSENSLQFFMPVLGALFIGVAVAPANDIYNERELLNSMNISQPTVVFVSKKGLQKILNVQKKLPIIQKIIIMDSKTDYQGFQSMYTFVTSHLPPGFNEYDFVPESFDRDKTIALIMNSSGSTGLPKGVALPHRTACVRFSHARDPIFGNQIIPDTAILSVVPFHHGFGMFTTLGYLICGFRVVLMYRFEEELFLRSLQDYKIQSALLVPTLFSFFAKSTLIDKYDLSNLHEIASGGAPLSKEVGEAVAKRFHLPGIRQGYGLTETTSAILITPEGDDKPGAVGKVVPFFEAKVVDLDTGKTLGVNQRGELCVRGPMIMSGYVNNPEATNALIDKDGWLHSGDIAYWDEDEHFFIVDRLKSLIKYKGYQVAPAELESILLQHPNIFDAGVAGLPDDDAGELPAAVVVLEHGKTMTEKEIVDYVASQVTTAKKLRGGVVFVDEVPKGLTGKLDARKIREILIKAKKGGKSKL
Sequence of Streptavidin (Streptomyces avidinii) (P22629 whole entry, looked up): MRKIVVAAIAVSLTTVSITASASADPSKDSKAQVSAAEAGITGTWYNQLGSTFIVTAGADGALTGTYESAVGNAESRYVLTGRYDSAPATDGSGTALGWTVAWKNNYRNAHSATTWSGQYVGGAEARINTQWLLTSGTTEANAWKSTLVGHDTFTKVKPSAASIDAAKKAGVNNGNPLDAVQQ

Row | SMILES | composite z-score [1] | composite z-score [2] | composite z-score [3] | composite z-score [4] | composite z-score [5] | composite z-score [6] | z-score [7] | composite z-score (Lefty1) | composite z-score [8] | z-score [9] | composite z-score [10] | z-score [11] | z-score [12] | z-score [13] | z-score [14] | composite z-score [15] | composite z-score [16] | composite z-score (Torsin-1A (Homo sapiens) [17]) | composite z-score (Torsin-1A (Homo sapiens) [18]) | composite z-score [19]
1 | CC(C)C[C@@H]1NC(=O)[C@H]2C[C@@H](C(=O)NCCCCCCN(C)C)[C@@H](c3ccc(O)cc3)N2C1=O | 2.44 | 0.977 | 0.34 | 0.357 | 1.35 | 1.29 | -0.0361 | 1.19 | 0.115 | -0.263 (inactive) | 0.836 | -0.29 (inactive) | -0.041 (inactive) | -0.398 (inactive) | 0.425 (inactive) | 0.189 | -0.147 | 1.47 | 1.52 | 1.97
2 | CN(C)C(=O)[C@]1(Cc2ccccc2CN=[N+]=[N-])N=C(c2ccc(OCCCO)cc2)O[C@@H]1c1ccccc1CN=[N+]=[N-] | 1.17 | 1.25 | 0.44 | 0.969 | 1.28 | 0.355 | 0.0653 | 1.06 | 1.09 | -0.554 (inactive) | 0.49 | -5.26 (inactive) | -0.611 (inactive) | 1.31 (inactive) | -0.394 (inactive) | 0.61 | 0.461 | 1.14 | 0.917 | 1.11
3 | O=C(NCC(F)(F)F)[C@@H]1c2ccccc2C(=O)N(C2CCCCC2)[C@H]1c1ccc(CO)cc1 | -0.216 | 0.402 | -0.013 | 0.403 | 0.173 | -0.179 | 0.221 | -0.63 | 0.807 | -0.128 (inactive) | -0.107 | -1.51 (inactive) | 0.795 (inactive) | 0.299 (inactive) | -0.258 (inactive) | 0.0656 | -0.0422 | 0.252 | -0.287 | -0.376
4 | CCOC(=O)C[C@H]1[C@H](OC(=O)Cc2ccc3c(c2)OCO3)[C@@H](NC(=O)c2ccc(-c3ccccc3)cc2)c2cc(OCCCO)ccc2N1C(=O)c1ccc2ccccc2n1 | 0.0542 | 0.242 | 0.179 | 0.368 | 0.46 | -0.0919 | -0.728 | 0.278 | 0.132 | 0.74 (inactive) | 0.317 | -4.97 (inactive) | -0.157 (inactive) | 4.93 (inactive) | -0.87 (inactive) | 1.41 | -0.231 | -0.184 | 0.438 | 0.0508
5 | COCCCNC(=O)[C@@]1(Cc2ccccc2)N=C(c2ccc(OCCCO)cc2)O[C@H]1c1ccccc1 | 3.17 | 1.26 | 0.102 | 0.959 | 0.448 | 0.706 | 0.26 | -0.559 | 1.11 | -0.391 (inactive) | 1.3 | -1.99 (inactive) | 0.669 (inactive) | -0.0249 (inactive) | -0.437 (inactive) | 2.34 | 0.786 | 0.268 | 1.16 | 0.0157
6 | O=C(NCc1ccccc1)[C@@]1(CCS(=O)(=O)c2ccccc2)N=C(c2ccc(OCCCO)cc2)O[C@H]1c1ccccc1 | 1.52 | 1.26 | 0.54 | 0.994 | 1.21 | -0.0657 | -0.346 | 0.116 | 1.1 | 0.548 (inactive) | 0.794 | -2.09 (inactive) | -0.847 (inactive) | -0.435 (inactive) | -0.516 (inactive) | 1.8 | 0.212 | 1.35 | 1.16 | -0.756
7 | CN(C)CCCNC(=O)[C@@]1(c2ccc([N+](=O)[O-])cc2)CC(=O)N(C2CCCCC2)[C@@H]1c1ccc(CO)cc1 | -0.0406 | 0.108 | -0.221 | 0.874 | 0.928 | -0.209 | 1.22 | 0.401 | -0.0351 | -0.0244 (inactive) | -0.217 | -0.406 (inactive) | 0.382 (inactive) | 0.234 (inactive) | -0.342 (inactive) | 0.494 | 0.0342 | -0.485 | -0.161 | 0.371
8 | C=CC[C@@]1(C(=O)NCc2ccccc2)N=C(c2ccc(OCCCO)cc2)O[C@@H]1c1ccccc1N=[N+]=[N-] | 2.41 | 1.24 | 0.649 | 0.993 | 1.28 | 0.281 | 0.444 | 0.11 | 1 | -8.72 (active) | 0.465 | -2.73 (inactive) | -0.291 (inactive) | 3.85 (inactive) | 0.34 (inactive) | 1.15 | 0.174 | 1.23 | 0.762 | -0.245
9 | COc1ccc([C@H]2C[C@H]3C(Br)=C[C@@H]2C(=O)[C@]32CO2)cc1 | 0.613 | -0.751 | 0.298 | -0.325 | 0.6 | 0.194 | 0.271 | 0.0745 | -0.138 | -0.388 (inactive) | -0.0556 | 0.0402 (inactive) | 1.11 (inactive) | 2.85 (inactive) | 0.357 (inactive) | 0.256 | -0.0822 | -0.0733 | -0.12 | 0.311
10 | CC1CC/C=C\[C@H]2OC34C=CCN(Cn5nnc6ccccc65)C(=O)[C@H]3N(C(CO)C(C)C)C(=O)[C@@H]4C2C(=O)O1 (stereo not given in full) | 1.63 | 0.19 | 0.0406 | 0.422 | -0.311 | -0.464 | -0.408 | -0.2 | 1.09 | 0.178 (inactive) | -0.347 | 0.154 (inactive) | -0.246 (inactive) | -1.03 (inactive) | -1.05 (inactive) | -0.24 | -0.159 | -1.45 | -1.12 | 0.627
